# According to PubChem BioAssay (Tox21):
# Inconclusive results are not listed. Unmarked numbers belong to inactive results. Activity calls are given as the source filed them. Calls come from the whole dose curve. Starred links: 1 amine or outer side, 2 acyl side, 3 side chain; linkers in the order of their positions; H or OH if unused. Positions of bridges follow the written chain, without caps; N, C: chain ends. Non-standard residues stand in square brackets, D forms with d. Residues, ends and D or L forms follow the SMILES beside them. *: point of attachment. X5 = NC1=N[C@@H]([C@H](N[*:1])C(=O)[*:2])C[C@H](O)N1; ΔAla(Z-3-ureido) = NC(=O)N/C=C(\N)C(=O)O; β3hOrn = NCCC[C@H](N)CC(=O)*; Orn = NCCC[C@H](N)C(=O)O; Dap = NC[C@H](N)C(=O)O; Mpa = O=C(O)CCS
# Assay: qHTS assay for small molecule agonists of the p53 signaling pathway - cell viability (AID 651633);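 note: p53RE-bla HCT reporter cells with a stable beta-lactamase p53 reporter; nearly all actives have a fitted effect of over 30% in size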
# Settings: p53RE-bla HCT-116 viability, ATP luminescence, 16 h; series mostly up to 83.3 µM; activity change, negative = cytotoxicity: at the top concentration
# Method in brief: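 p53RE-bla cells, seeded at 4,000 per well and rested 5 h at 37 C/5% CO2, received compounds in DMSO for 16 h at 37 C. CellTiter-Glo was then added, and luminescence was read after 30 min at room temperature to gauge cytotoxicity.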
# % is set by controls: 0 for no effect and ±100 for the full control effect.
Structure (SMILES),Potency,"activity change, negative = cytotoxicity"
COCC1=C(C(=O)OC(C)OC(=O)OC(C)C)N2C(=O)[C@@H](NC(=O)/C(=N\OC)c3csc(N)n3)[C@H]2SC1 (some centres undefined),inactive,
CO[C@@H]1[C@@H](O[C@@H]2O[C@H](C)[C@@H](O[C@H]3C[C@@](C)(O)[C@@H](OC(=O)CC(C)C)[C@H](C)O3)[C@H](N(C)C)[C@H]2O)[C@@H](CC=O)C[C@@H](C)[C@@H](O)/C=C/C=C/C[C@@H](C)OC(=O)C[C@H]1O,inactive,
CC(=O)O[C@H]1C[C@@H]2CC[C@@H]3[C@H](CC[C@@]4(C)[C@H]3C[C@H](N3CC[N+](C)(C)CC3)[C@@H]4OC(C)=O)[C@@]2(C)C[C@@H]1N1CC[N+](C)(C)CC1,,16.4%
NCCC[C@H](N)CC(=O)N[C@H]1CNC(=O)[C@H]([C@H]2C[C@H](O)NC(N)=N2)NC(=O)/C(=C/NC(N)=O)NC(=O)[C@H](CO)NC(=O)[C@H](CO)NC1=O (β3hOrn-[Dap]SS[ΔAla(Z-3-ureido)][X5]; lactam 1-C),,5.17%
CCOc1ccc(C[C@H]2NC(=O)CCSSC[C@@H](C(=O)N3CCC[C@H]3C(=O)N[C@@H](CCCN)C(=O)NCC(N)=O)NC(=O)[C@H](CC(N)=O)NC(=O)[C@H]([C@@H](C)O)NC(=O)[C@H]([C@@H](C)CC)NC2=O)cc1 ([Mpa][dY](Et)ITNCP[Orn]G-NH2; disulfide 1-6),,9.72%
O=P(O)(O)C(O)(Cc1cnc2ccccn12)P(=O)(O)O,,5.17%
OCC(O)COc1ccc(Cl)cc1 (centres undefined),,-7.18%
CCCCCCCCCCCCCCCC(=O)OC[C@@H](NC(=O)C(Cl)Cl)[C@H](O)c1ccc([N+](=O)[O-])cc1,,10.8%
NC(=O)Oc1ccc(Cc2ccccc2)cc1,,14.3%
CCCC(CCC)C(N)=O,,11.9%
CC1CC(OC(=O)C(O)c2ccccc2)CC(C)(C)C1 (centres undefined),,-20.8%
OC(CN1CCCCC1)c1cc(-c2ccccc2)on1 (centres undefined),,3.42%
CCC(c1ccccc1)c1noc(CCN(CC)CC)n1 (centres undefined),,-6.5%
O=S(O)CNc1ccc(S(=O)(=O)c2ccc(NCS(=O)O)cc2)cc1,,-15.3%
C=CCN1CCCC1CNC(=O)c1cc(S(N)(=O)=O)cc(OC)c1OC (centres undefined),,-8.2%
CCCCCCCCCCCCCCCCCC(=O)OCCO,,7.4%
CCCCCCCCCCCCCCCCCCCCCC(=O)Nc1ccn([C@@H]2O[C@H](CO)[C@@H](O)[C@@H]2O)c(=O)n1,,-15%
CCCCOC(=O)C(=O)Nc1cccc(-c2nn[nH]n2)c1,,19.1%
CCOC(=O)[C@H](CCc1ccccc1)N[C@H]1CCCN2CCC[C@@H](C(=O)O)N2C1=O,,13.2%
CC(C)CN(C[C@@H](O)[C@H](Cc1ccccc1)NC(=O)O[C@@H]1CCOC1)S(=O)(=O)c1ccc(N)cc1,,2.75%

Structure (SMILES),Potency,"activity change, negative = cytotoxicity"
O.O=C([O-])CC([S-])C(=O)[O-].[Au+].[Na+].[Na+] (centres undefined),,12.2%
O=P(O)(O)C(Sc1ccc(Cl)cc1)P(=O)(O)O,,7%
O=C(CCCN1CCC(C(=O)c2ccc(F)cc2)CC1)c1ccc(F)cc1,,-10.6%
C[C@H]1C[C@H]2[C@@H]3CCC4=CC(=O)C=C[C@]4(C)[C@@]3(F)[C@@H](O)C[C@]2(C)[C@@]1(O)C(=O)CCl,,-9.37%
CC#CCC(C)[C@H](O)/C=C/[C@@H]1[C@H]2C/C(=C/CCCC(=O)O)C[C@H]2C[C@H]1O (some centres undefined),,11.4%
NCCC[C@H](N)C(=O)O,,11.8%
CN1[C@@H]2CCC[C@H]1CC(NC(=O)c1nn(C)c3ccccc13)C2 (some centres undefined),,3.22%
CS(=O)(=O)NC(=O)CCC/C=C\C[C@H]1C(=O)C[C@@H](O)[C@@H]1/C=C/[C@H](O)COc1ccccc1,,26.1%
OC[C@@H](O)C(O)[C@H](O)CO,,12.4%
N[C@@H](C(=O)N[C@@H]1C(=O)N2C(C(=O)O)=C(CSc3cn[nH]n3)CS[C@H]12)c1ccc(O)cc1,,9.48%
CC1(C)S[C@@H]2[C@H](NC(=O)Cc3ccccc3)C(=O)N2[C@H]1C(=O)O,,-6.79%
COC(=O)[C@H]1[C@H]2C[C@@H]3c4[nH]c5cc(OC)ccc5c4CCN3C[C@H]2C[C@@H](OC(=O)/C=C/c2cc(OC)c(OC)c(OC)c2)[C@@H]1OC,,4.61% [at 39.1 µM]
Cn1nnnc1SCC1=C(C(=O)O)N2C(=O)[C@@H](NC(=O)[C@H](OC=O)c3ccccc3)[C@H]2SC1,,16.4%
CC(C)(C)CC(=O)OCC(=O)[C@@]12OC(C)(C)O[C@@H]1C[C@H]1[C@@H]3CCC4=CC(=O)C=C[C@]4(C)[C@@]3(F)[C@@H](O)C[C@@]12C,,21.8%
COc1ccc2c(=O)c(C)c(-c3ccccc3)oc2c1CN(C)C,,14.1%
CCOC(=O)COc1ccc2c(C)c(CCN(CC)CC)c(=O)oc2c1,,10.1%
O=C(O)[C@H](CC(=O)N1C[C@H]2CCCC[C@H]2C1)Cc1ccccc1,,-21.4%
C=C1/C(=C\C=C2/CCC[C@]3(C)[C@@H]([C@H](C)OCCC(C)(C)O)CC[C@@H]23)C[C@@H](O)C[C@@H]1O,,-6.25%
N=C(N)c1ccc(OCCCOc2ccc(C(=N)N)cc2Br)c(Br)c1,,1.1%
